Assay results published in PubChem BioAssay.
For some assays here: Entries with a potency or affinity are not part of this list. Calls of active or inactive are those of the source. Unless noted, no cut-off is given here; in the data, nearly all actives have IC50 up to about 0.98 µM.

System: not listed separately
Test: inhibition of 3D7 malaria parasite growth – strain 3D7 (AID 2306; call rule not given here;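 note: 0% = DMSO wells and 100% = chloroquine plus artemisinin control wells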)
Details: P. falciparum 3D7 erythrocytic growth, LDH absorbance, 72 h; at 2 µM; hits give high values

Which growth inhibition does the source give for NCCCNc1ccc(-c2ccc(NC(=O)Nc3cc(C(F)(F)F)ccc3F)cc2)cn1 here?
The growth inhibition was 100% (active).

For O=C(NCCN1CCC(c2ncc(-c3ccccc3)o2)CC1)c1ccc(NC(=O)c2ccc(Cl)cc2)cc1, which growth inhibition is on record?
The growth inhibition was 101% (active).

With O=C(c1cc(C(=O)Nc2ccccc2F)c(=O)n(-c2ccccc2F)c1)c1cc(Cl)ccc1O as the molecule, how does the growth inhibition read?
The growth inhibition was 98% (active).

Which growth inhibition does the source give for CCN1CCC(N(Cc2ccc(-c3ccc(C(F)(F)F)cc3)cc2)C(=O)Cn2c(CCc3cccc(F)c3F)cc(=O)c3c2CCC3)CC1 here?
The growth inhibition was 89% (active).

With Cc1ccc(NC(=O)c2ccc(N3CCC(c4ccccc4C)CC3)nc2)cc1 as the molecule, how does the growth inhibition read?
Its growth inhibition is 83% (active).

With Cc1ccc2[nH]c3c(c2c1)CC(C(=O)NCCC(C)C)NC31CCN(Cc2ccccc2)CC1 (stereo not given) as the molecule, how does the growth inhibition read?
Its growth inhibition is 95% (active).

With CCc1cc2c3c(N)nc(N)nc3ccc2n1CC as the molecule, how does the growth inhibition read?
Its growth inhibition is 93% (active).

For CN(C)CCOc1cc(NC(=O)Nc2ccc(-c3ccccc3)cc2Cl)ccc1I, which growth inhibition is on record?
The growth inhibition was 102% (active).

Which growth inhibition does the source give for CN1CCCC1CCOc1ccc2c(c1)N(C(=O)Nc1cc(Br)cc(C(F)(F)F)c1)CC2 (stereo not given) here?
The growth inhibition was 102% (active).

With CN1CCN(c2ccnc3cc4ccccc4cc23)CC1 as the molecule, how does the growth inhibition read?
Its growth inhibition is 93% (active).

Which growth inhibition does the source give for CC(=Nc1ccc(Cl)c(Cl)c1)N(C)C here?
Its growth inhibition is 98% (active).

Which growth inhibition does the source give for CN1CCCc2cc(NC(=O)C=Cc3ccc(-c4ccc(F)cc4F)o3)ccc2C1 here?
Its growth inhibition is 90% (active).

Which growth inhibition does the source give for Cn1cncc1CCN(Cc1ccc(-c2ccc(C(F)(F)F)cc2)cc1)C(=O)Cn1c(SCc2cccc(F)c2F)cc(=O)c2ccccc21 here?
The growth inhibition was 99% (active).

With Cc1cc(NC(=O)Nc2ccc(N(C)C)cc2)c2cc(Cl)ccc2n1 as the molecule, how does the growth inhibition read?
The growth inhibition was 100% (active).

Which growth inhibition does the source give for CC(CN1CCN(C)CC1)C(=O)Nc1cccc(-c2cccc(-c3nc4ccccc4[nH]3)c2)c1 (stereo not given) here?
The growth inhibition was 88% (active).

For Cc1ccccc1N1CCN(c2ccc(C(=O)Nc3ccccc3)cc2)CC1, which growth inhibition is on record?
The growth inhibition was 89% (active).

For OCCN1CCN(Cc2ccc(-c3ccc(-c4nc5ccc(C(F)(F)F)cc5[nH]4)s3)cc2)CC1, which growth inhibition is on record?
Its growth inhibition is 101% (active).

For NC(N)=NCCCN(Cc1ccccc1)c1ccc(Cl)cc1, which growth inhibition is on record?
Its growth inhibition is 100% (active).

Which growth inhibition does the source give for O=[N+]([O-])c1cccc(S(=O)(=O)N2CCN(CC(O)COc3ccc(-c4ccccc4)cc3)CC2)c1 (stereo not given) here?
Its growth inhibition is 94% (active).

Which growth inhibition does the source give for COc1ccc(-c2cccc(NC(=O)c3ccc(Cl)cc3)c2)cc1CNC(C)C here?
The growth inhibition was 101% (active).

Which growth inhibition does the source give for c1cc2c3c(cccc3c1)NC(CCCCCCCCC1=Nc3cccc4cccc(c34)N1)=N2 here?
The growth inhibition was 93% (active).

Which growth inhibition does the source give for CCc1ccc(C(=O)Nc2cccc(CN3CCCN(Cc4ccc(O)cc4)CC3)c2)cc1 here?
Its growth inhibition is 101% (active).

Which growth inhibition does the source give for c1ccc(COc2ccccc2COc2ccccc2-c2ccc3cccnc3n2)cc1 here?
The growth inhibition was 87% (active).

For O=S(=O)(Nc1ccc(CCN2CCC(N3CCCCC3)CC2)cc1)c1ccc2ccccc2c1, which growth inhibition is on record?
The growth inhibition was 101% (active).

With Cc1cccc(CNc2nc(C)cc(N[C@@H](Cc3ccccc3)C(=O)NCCOc3ccccc3)n2)c1 as the molecule, how does the growth inhibition read?
Its growth inhibition is 93% (active).

Which growth inhibition does the source give for Cc1cc(C(F)(F)F)n2nc(C3CCN(Cc4cc(C)c(O)c(C)c4)C3)cc2n1 (stereo not given) here?
The growth inhibition was 98% (active).

With CC1(C)CN(CCC2CCC(NC(=O)/C=C/c3ccccc3F)CC2)Cc2ccc(C#N)cc21 (stereo not given) as the molecule, how does the growth inhibition read?
The growth inhibition was 89% (active).

For NC(N)=NCCCCN(Cc1ccccc1)c1ccccc1, which growth inhibition is on record?
Its growth inhibition is 100% (active).

Which growth inhibition does the source give for Cc1cc(N(C)CCCN2CCCCC2)nc(Nc2ccc(Cl)cc2)n1 here?
The growth inhibition was 101% (active).

With OCCNc1nc(Nc2ccc(Cl)cc2)nc2ccccc12 as the molecule, how does the growth inhibition read?
Its growth inhibition is 102% (active).

For C[C@H](Cc1ccc(OCCCCCCOc2ccc(C[C@@H](C)NC[C@H](O)c3cccc(Cl)c3)cc2)cc1)NC[C@H](O)c1cccc(Cl)c1, which growth inhibition is on record?
The growth inhibition was 99% (active).

Which growth inhibition does the source give for Cc1sc(CNCCCNc2cc(=O)c3ccccc3[nH]2)c(I)c1C here?
The growth inhibition was 94% (active).

For Cc1cccc2[nH]c(-c3cccc(-c4cccc(NC(=O)C(C)CN(C)C)c4)c3)nc12 (stereo not given), which growth inhibition is on record?
The growth inhibition was 101% (active).

For CN1CCN(Cc2cc3cc(NC(=O)/C=C/c4cccc(Cl)c4)ccc3s2)CC1, which growth inhibition is on record?
The growth inhibition was 100% (active).

With CCc1ccc(-c2cnc(N)c3cc(-c4ccnc(N)n4)ccc23)cc1 as the molecule, how does the growth inhibition read?
Its growth inhibition is 92% (active).

With CCCN=CNc1cc(-c2csc(N=C(N)N)n2)cc([N+](=O)[O-])c1 as the molecule, how does the growth inhibition read?
The growth inhibition was 91% (active).

Which growth inhibition does the source give for CCOc1cc(Cc2cnc(N)nc2N)cc(OCC)c1OCCCCC(=O)OC here?
The growth inhibition was 95% (active).

For Cc1ccc(-n2c(Cc3cccc4ccccc34)nnc2SCCC#N)c(C)c1, which growth inhibition is on record?
The growth inhibition was 95% (active).

For CC(Nc1cc(-c2ccccn2)nc(-c2ccccn2)n1)c1ccccc1 (stereo not given), which growth inhibition is on record?
The growth inhibition was 85% (active).

For CS(=O)(=O)CCOCc1ccc(-c2ccc3ncnc(Nc4ccc(OCc5cccc(F)c5)c(Cl)c4)c3c2)o1, which growth inhibition is on record?
Its growth inhibition is 96% (active).

Target: Calcium-dependent protein kinase 1 (Plasmodium falciparum (isolate 3D7)) (UniProt P62344)
Test: PfCDPK1 kinase inhibitors, biochemical, TCAMS library (AID 1159585);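 note: inhibitors leave more ATP so luminescence rises with inhibition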
Details: recombinant PfCDPK1, Kinase-Glo ATP depletion luminescence

Chain of Calcium-dependent protein kinase 1 (Plasmodium falciparum (isolate 3D7)) (P62344 whole entry, looked up): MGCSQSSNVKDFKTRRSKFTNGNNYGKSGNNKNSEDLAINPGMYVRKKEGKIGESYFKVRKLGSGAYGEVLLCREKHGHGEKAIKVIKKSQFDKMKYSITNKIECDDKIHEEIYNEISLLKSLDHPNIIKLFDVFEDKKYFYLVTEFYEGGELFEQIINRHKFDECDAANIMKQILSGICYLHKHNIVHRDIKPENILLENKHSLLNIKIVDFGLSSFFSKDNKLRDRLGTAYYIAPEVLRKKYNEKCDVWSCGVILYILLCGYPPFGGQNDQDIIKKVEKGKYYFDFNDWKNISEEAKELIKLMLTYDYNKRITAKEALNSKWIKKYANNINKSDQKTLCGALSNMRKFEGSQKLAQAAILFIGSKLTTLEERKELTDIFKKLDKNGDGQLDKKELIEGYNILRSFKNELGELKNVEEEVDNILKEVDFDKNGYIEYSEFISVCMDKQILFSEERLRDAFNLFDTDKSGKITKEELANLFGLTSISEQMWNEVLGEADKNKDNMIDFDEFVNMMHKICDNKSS

Which outcome does the source give for NCCCNc1ccc(-c2ccc(NC(=O)Nc3cc(C(F)(F)F)ccc3F)cc2)cn1 here?
Its outcome is “inactive”.

For O=C(NCCN1CCC(c2ncc(-c3ccccc3)o2)CC1)c1ccc(NC(=O)c2ccc(Cl)cc2)cc1, which outcome is on record?
The outcome was “inactive”.

With O=C(c1cc(C(=O)Nc2ccccc2F)c(=O)n(-c2ccccc2F)c1)c1cc(Cl)ccc1O as the molecule, how does the outcome read?
Its outcome is “inactive”.

Which outcome does the source give for CCN1CCC(N(Cc2ccc(-c3ccc(C(F)(F)F)cc3)cc2)C(=O)Cn2c(CCc3cccc(F)c3F)cc(=O)c3c2CCC3)CC1 here?
The outcome was “inactive”.

Which outcome does the source give for Cc1ccc(NC(=O)c2ccc(N3CCC(c4ccccc4C)CC3)nc2)cc1 here?
Its outcome is “inactive”.

With Cc1ccc2[nH]c3c(c2c1)CC(C(=O)NCCC(C)C)NC31CCN(Cc2ccccc2)CC1 (stereo not given) as the molecule, how does the outcome read?
Its outcome is “inactive”.

Which outcome does the source give for CCc1cc2c3c(N)nc(N)nc3ccc2n1CC here?
The outcome was “inactive”.

With CN(C)CCOc1cc(NC(=O)Nc2ccc(-c3ccccc3)cc2Cl)ccc1I as the molecule, how does the outcome read?
Its outcome is “inactive”.

Which outcome does the source give for CN1CCCC1CCOc1ccc2c(c1)N(C(=O)Nc1cc(Br)cc(C(F)(F)F)c1)CC2 (stereo not given) here?
The outcome was “inactive”.

With CN1CCN(c2ccnc3cc4ccccc4cc23)CC1 as the molecule, how does the outcome read?
The outcome was “inactive”.

Which outcome does the source give for CC(=Nc1ccc(Cl)c(Cl)c1)N(C)C here?
The outcome was “inactive”.

Which outcome does the source give for CN1CCCc2cc(NC(=O)C=Cc3ccc(-c4ccc(F)cc4F)o3)ccc2C1 here?
Its outcome is “inactive”.

Which outcome does the source give for Cn1cncc1CCN(Cc1ccc(-c2ccc(C(F)(F)F)cc2)cc1)C(=O)Cn1c(SCc2cccc(F)c2F)cc(=O)c2ccccc21 here?
Its outcome is “inactive”.

With Cc1cc(NC(=O)Nc2ccc(N(C)C)cc2)c2cc(Cl)ccc2n1 as the molecule, how does the outcome read?
The outcome was “inactive”.

Which outcome does the source give for CC(CN1CCN(C)CC1)C(=O)Nc1cccc(-c2cccc(-c3nc4ccccc4[nH]3)c2)c1 (stereo not given) here?
Its outcome is “inactive”.

With Cc1ccccc1N1CCN(c2ccc(C(=O)Nc3ccccc3)cc2)CC1 as the molecule, how does the outcome read?
Its outcome is “inactive”.

Which outcome does the source give for OCCN1CCN(Cc2ccc(-c3ccc(-c4nc5ccc(C(F)(F)F)cc5[nH]4)s3)cc2)CC1 here?
The outcome was “inactive”.

For NC(N)=NCCCN(Cc1ccccc1)c1ccc(Cl)cc1, which outcome is on record?
Its outcome is “inactive”.

For O=[N+]([O-])c1cccc(S(=O)(=O)N2CCN(CC(O)COc3ccc(-c4ccccc4)cc3)CC2)c1 (stereo not given), which outcome is on record?
The outcome was “inactive”.

With COc1ccc(-c2cccc(NC(=O)c3ccc(Cl)cc3)c2)cc1CNC(C)C as the molecule, how does the outcome read?
The outcome was “inactive”.

With c1cc2c3c(cccc3c1)NC(CCCCCCCCC1=Nc3cccc4cccc(c34)N1)=N2 as the molecule, how does the outcome read?
Its outcome is “inactive”.

With CCc1ccc(C(=O)Nc2cccc(CN3CCCN(Cc4ccc(O)cc4)CC3)c2)cc1 as the molecule, how does the outcome read?
The outcome was “inactive”.

With c1ccc(COc2ccccc2COc2ccccc2-c2ccc3cccnc3n2)cc1 as the molecule, how does the outcome read?
The outcome was “inactive”.

For O=S(=O)(Nc1ccc(CCN2CCC(N3CCCCC3)CC2)cc1)c1ccc2ccccc2c1, which outcome is on record?
Its outcome is “inactive”.

With Cc1cccc(CNc2nc(C)cc(N[C@@H](Cc3ccccc3)C(=O)NCCOc3ccccc3)n2)c1 as the molecule, how does the outcome read?
Its outcome is “inactive”.

With Cc1cc(C(F)(F)F)n2nc(C3CCN(Cc4cc(C)c(O)c(C)c4)C3)cc2n1 (stereo not given) as the molecule, how does the outcome read?
Its outcome is “inactive”.

With CC1(C)CN(CCC2CCC(NC(=O)/C=C/c3ccccc3F)CC2)Cc2ccc(C#N)cc21 (stereo not given) as the molecule, how does the outcome read?
Its outcome is “inactive”.

For NC(N)=NCCCCN(Cc1ccccc1)c1ccccc1, which outcome is on record?
The outcome was “inactive”.

For Cc1cc(N(C)CCCN2CCCCC2)nc(Nc2ccc(Cl)cc2)n1, which outcome is on record?
Its outcome is “inactive”.

For OCCNc1nc(Nc2ccc(Cl)cc2)nc2ccccc12, which outcome is on record?
The outcome was “inactive”.

For C[C@H](Cc1ccc(OCCCCCCOc2ccc(C[C@@H](C)NC[C@H](O)c3cccc(Cl)c3)cc2)cc1)NC[C@H](O)c1cccc(Cl)c1, which outcome is on record?
Its outcome is “inactive”.

With Cc1sc(CNCCCNc2cc(=O)c3ccccc3[nH]2)c(I)c1C as the molecule, how does the outcome read?
Its outcome is “inactive”.

For Cc1cccc2[nH]c(-c3cccc(-c4cccc(NC(=O)C(C)CN(C)C)c4)c3)nc12 (stereo not given), which outcome is on record?
Its outcome is “inactive”.

With CN1CCN(Cc2cc3cc(NC(=O)/C=C/c4cccc(Cl)c4)ccc3s2)CC1 as the molecule, how does the outcome read?
The outcome was “inactive”.

With CCc1ccc(-c2cnc(N)c3cc(-c4ccnc(N)n4)ccc23)cc1 as the molecule, how does the outcome read?
Its outcome is “inactive”.

With CCCN=CNc1cc(-c2csc(N=C(N)N)n2)cc([N+](=O)[O-])c1 as the molecule, how does the outcome read?
Its outcome is “inactive”.

With CCOc1cc(Cc2cnc(N)nc2N)cc(OCC)c1OCCCCC(=O)OC as the molecule, how does the outcome read?
Its outcome is “inactive”.

With Cc1ccc(-n2c(Cc3cccc4ccccc34)nnc2SCCC#N)c(C)c1 as the molecule, how does the outcome read?
Its outcome is “inactive”.

With CC(Nc1cc(-c2ccccn2)nc(-c2ccccn2)n1)c1ccccc1 (stereo not given) as the molecule, how does the outcome read?
The outcome was “inactive”.

Which outcome does the source give for CS(=O)(=O)CCOCc1ccc(-c2ccc3ncnc(Nc4ccc(OCc5cccc(F)c5)c(Cl)c4)c3c2)o1 here?
The outcome was “inactive”.
